According to PubChem BioAssay:

assay: growth suppression of yeast trafficking mutant, preliminary HTS, modulators of trafficking downstream of Golgi apparatus project, 1536-format plate, OD 615 nm (AID 637); settings: yeast transport mutant growth, absorbance 615 nm, 18 h; stronger effect = higher value; in the data active = inhibition above about 30%; inactive = the rest

inhibition, inactive:
Cc1cccn2c(=O)c3cc(C(=O)NC4CCCC4)c(=N)n(C4CCCC4)c3nc12 0.81%
Cc1ccc(Cl)cc1N1CCN(C(=O)c2cn(C)c(=O)c3c2c2ccccc2n3C)CC1 4.73%
Cc1cc(C)c2ccc(N)nc2c1O -1.48%
CCC(=O)Oc1ccc(C(CC)C(CC)c2ccc(OC(=O)CC)cc2)cc1 (stereo not given) -1.33%
Cc1ccc2[nH]c3c(c2c1)CN(C(=O)CN1CCN(c2cccc(C)c2C)CC1)CC3 4.36%
CN1CCN(C2=Nc3cc(Cl)ccc3Nc3ccccc32)CC1 3.67%
COc1ccccc1NC(=O)c1oc2ccccc2c1NC(=O)c1cc(OC)c(OC)c(OC)c1 -2.1%
CCOC(=O)c1cc(-c2ccc(Cl)s2)nc2c1c(C)nn2C -0.82%
O=C(O)c1ccc2c3c(ncnc13)-c1ccccc1C2=O 1.67%
COc1cc2nc(N3CCN(C(=O)c4ccco4)CC3)nc(N)c2cc1OC -0.17%
Cc1nnc(NCc2n[nH]c(=O)c3ccccc23)c2ccccc12 1.64%
CCN(CC)S(=O)(=O)c1ccc2[nH]cc(C(=O)NCCC3=CCCCC3)c(=O)c2c1 -0.65%
CCCCn1c(SCc2ccc(Cl)cc2)nc2c1c(=O)[nH]c(=O)n2C 0.73%
O=C(CNCCC1=CCCCC1)Nc1ccccc1N1CCCCC1 6.51%
COc1cc2c(C#N)c(N3CCN(c4ccccc4OC)CC3)nc(N)c2c(N)n1 5.9%
